Assay results as given in ChEMBL document CHEMBL4513216, “Probing the Open Global Health Chemical Diversity Library for Multistage-Active Starting Points for Next-Generation Antimalarials” (ACS Infect Dis, 2020).
Out of some 68,000 compounds screened, about 2,700 (4%) showed an effect of 50% or more. For the sample, strong results were picked, then their nearest neighbours and some compounds at random.

system: Plasmodium berghei; assay: Screen against P. berghei liver stage (PbLuc), transformed with Luciferase, at 2uM; format: functional, HepG2; settings: tested at 2 uM

Compound	INHIBITION
Cc1ccc(NC(=O)C2CSCN2C(=O)c2cnccn2)cc1C (stereo unspecified)	54.2%
CS(=O)(=O)N1CCC2(CC1)COC(COc1ccccn1)C2 (stereo unspecified)	46.32%
CCc1ncncc1C(=O)N1CCCN(Cc2ccccc2C)CC1	-23.42%
CCOCCC(=O)N1CCc2cccc(S(=O)(=O)N3CCOCC3)c2C1	23.82%
O=C(NCc1ccco1)[C@H]1C[C@H]2OCC[C@H]2N(C(=O)c2ccnnc2)C1	-14.65%
CC(C)(C)N1CCN(C(=O)Nc2cc(C(F)(F)F)c[nH]c2=O)CC1	-32.3%
CCc1n[nH]c(C2CN(C(=O)CCc3cscn3)CCO2)n1 (stereo unspecified)	12.81%
O=C(c1ccc(=O)[nH]n1)N1CCc2ccccc21	54.52%
CCCOC(=O)C(C)Sc1nnnn1C1CCOCC1 (stereo unspecified)	71.4%
CCC[C@H]1CN(C(=O)Cn2ccccc2=O)C[C@@H]1NS(C)(=O)=O	5.21%
c1ccc(CO[C@@H]2CC[C@H]3[C@H]2OCCN3Cc2ccsc2)nc1	22.62%
CCCc1nn(C2CCCN(C(C)C)C2=O)c(=O)o1 (stereo unspecified)	58.69%
Cc1nc(C)n(CC2CCCN2Cc2cn3c(C)cccc3n2)n1 (stereo unspecified)	-17.11%
Cc1cccn2cc(CC(=O)N3CCCC(n4cncn4)C3)nc12 (stereo unspecified)	-45.23%
Cc1cccc(N2CC3(CCN(c4nncs4)C3)CC2=O)c1 (stereo unspecified)	5.77%
C1CCN(CCN2CCCCC2C2OCCO2)CC1 (stereo unspecified)	-26.04%
COCC(=O)N1CC(C(=O)NCC2CC2)C2(CCOCC2)C1 (stereo unspecified)	-13.16%
CC(=O)N(Cc1noc(C)n1)C1CCN(Cc2ncc(C(C)C)o2)C1 (stereo unspecified)	8.06%
COc1ccc2cc(C(=O)N3CCCC(n4ccnc4C)C3)[nH]c2c1 (stereo unspecified)	-47.33%
CN(C)c1cc(CNC(=O)Nc2cccnc2N2CCCC2)ccn1	-43.4%
CN(Cc1ccccc1CN1CCCC1)C(=O)c1c(O)cccc1O	54.29%
CC(=O)c1cc(C(=O)NC2(c3ccc(Br)cc3)CC2)n(C)c1	63.4%
CC(=O)N(Cc1noc(C)n1)C1CCN(Cc2ccccc2C#N)C1 (stereo unspecified)	-21.31%
CN(Cc1ccc2c(c1)OCO2)C(=O)C1CC(c2cccc(F)c2)=NO1 (stereo unspecified)	53.68%
CCOCc1cnc2n1CCN(C(=O)C1=CCCC1)C2C (stereo unspecified)	21.92%
O=C(NC1CCC(O)CC1)c1cnc2c(cnn2C2CCCC2)c1 (stereo unspecified)	38.49%

Compound	INHIBITION
CCc1nc(C2CCCN2Cc2nc3ccccc3o2)no1 (stereo unspecified)	-32.11%
CCN(CC)Cc1cc(C(=O)N2CCCC(O)(CO)C2)c(C)o1 (stereo unspecified)	35.42%
CCCc1n[nH]c(C2CN(C(=O)CCn3cc(C)cn3)CCO2)n1 (stereo unspecified)	14.21%
COCc1cncc2c1CCN(C(=O)c1ccoc1C)C2	34.02%
CC(NCc1cnc(N2CCOCC2)nc1)c1ccc(Cl)s1 (stereo unspecified)	-62.93%
CCc1nc(C2CCCN(C(=O)c3ccc4[nH]nnc4c3)C2)no1 (stereo unspecified)	38.72%
OCC1(O)CCN(c2ncccc2C(F)(F)F)CC1	65.3%
O=C(CN1CCOC(Cn2cccn2)C1)NCc1ccccn1 (stereo unspecified)	-12.75%
Cc1cnccc1N1CCN(C(=O)C2CC3(CCNCC3)CN2)CC1 (stereo unspecified)	-28.32%
O=S(=O)(NCc1ccccc1)Nc1ccc(-n2cncn2)cc1	4.12%
CC(=O)N1CCC(Cc2cncc(-c3c(C)n[nH]c3C)n2)C1 (stereo unspecified)	23.22%
O=C1CC(NS(=O)(=O)c2ccc3ccccc3c2)CN1 (stereo unspecified)	2.11%
CC1(C)O[C@@](C)([C@H]2CC3(CCN(c4cnccn4)CC3)CO2)CC[C@@H]1O	4.19%
CN(C)C1CC2(CCN(C(=O)c3csnn3)CC2)c2ccccc21 (stereo unspecified)	24.51%
Cc1cc(C)c(C(=O)N2CCOC(CCN(C)C)C2)o1 (stereo unspecified)	-36.52%
NCCCn1nc(C(F)(F)F)c2c1CCC2	58.18%
OCC1(O)CCN(c2ccnc3c(C(F)(F)F)cccc23)CC1	-100.41%
Cc1nn(C)c2c(NCc3ccccn3)nc(C(C)C)nc12	72.41%
CCC(C)NC(=O)CN1CCC2(CC1)OCCO2 (stereo unspecified)	34.18%
CS(=O)(=O)Cc1noc(CN2CCc3c(Cl)cccc3C2)n1	-6.67%
CC(NC(=O)N1CCC2(C1)OCCO2)c1cccc(Cl)c1 (stereo unspecified)	22.12%
COCC1CN(c2ccc(Cl)cc2C#N)CCO1 (stereo unspecified)	29.3%
OC1(CNC2CCN(Cc3ccncc3)CC2)CCc2ccccc21 (stereo unspecified)	-49.57%
CC(=O)N1CCCC1c1nc(N(C)C)ncc1-c1ccccc1 (stereo unspecified)	7.47%
CCNC(=O)[C@@H]1C[C@@H](NC(=O)c2ccc(C#N)cc2)CN1CCCSC	22.89%
